Each structure is given as a SMILES string. Inconclusive results are not listed. Some structures have more than one record in an assay (separate samples or runs), and their calls can disagree. Activity calls are given as the source filed them. Calls come from the whole dose curve; as a rule, active = well fitted inhibition curve with a large enough effect; inconclusive = small, poorly fitted or top-dose-only effect; inactive = flat fitted curve, though single readings scatter.

Common to all, as to experiment: qHTS profiling for inhibitors of Plasmodium falciparum proliferation (AID 504749); note: nearly all actives have a fitted effect of over 60% in size
Holding throughout (settings): P. falciparum in erythrocytes, SYBR Green DNA, 72 h; series mostly up to 28.7 µM
In general terms: Quantitative high-throughput screening tests each substance at several concentrations.

The subject of test [1] is CP268. The method, boiled down:
(§1)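 P. falciparum-infected erythrocytes (0.3% parasitemia, 2.5% hematocrit final) were exposed to compounds for 72 h at 37 C in 5% CO2, then lysed with SYBR Green buffer overnight at room temperature; parasite DNA fluorescence was normalized to artemisinin and DMSO controls.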

For test [2], the system named is CP269. The procedure, abridged: as §1
Test [3] concerns CP286. The procedure, abridged: as §1
Test [4] deals with CP291. The procedure, abridged:
as §1

For test [5], the system named is CP305. The procedure, abridged:
as §1

In test [6] the test system is CP315. The procedure, abridged: as §1
For test [7], the system named is CP325. The method, boiled down:
as §1

For test [8], the system named is CP329. The procedure, abridged:
as §1

Test [9] has as its system DFO2036. The method, boiled down: as §1
The subject of test [10] is DIV30. The procedure, abridged:
as §1

The test system of test [11] is Dd2. The procedure, abridged:
as §1

Test [12] has as its system ECU. The method, boiled down: as §1
In test [13] the test system is FAB9. The method, boiled down:
as §1

Test [14] relates to HB3. The procedure, abridged: as §1
Test [15] concerns GB4. The procedure, abridged: as §1
Test [16] has as its system ICS. The method, boiled down:
as §1

Test [17] deals with CP297. The procedure, abridged: as §1
The subject of test [18] is DIV14. The procedure, abridged: as §1
For test [19], the system named is DIV17. The procedure, abridged: as §1
The subject of test [20] is CP335. The procedure, abridged:
as §1
Potency is the fitted concentration of half-maximal effect.

As for `O=C1Nc2ccc(Cl)cc2C(C#CC2CC2)(C(F)(F)F)O1` (stereo not drawn), the result in [1], in test [2], in test [3], in [4], in [6] and in [7] was inactive. Besides, the call in [8], in test [9], in test [10] and in [13] was inactive. For the same molecule, the Potency entry in test [5], in test [11], in [12] and in test [14] was “inactive” throughout.

`CCCCC1C(=O)N(c2ccccc2)N(c2ccccc2)C1=O`: the Potency result in test [11] and in test [14] was “inactive” throughout. Besides, the Potency is 8.91 µM (active) and inactive in test [12]; 12 µM (active) in test [15]; 11.2 µM (active) in test [16]. Moreover, the outcome in [13] was inactive.

As to `CC1=C(/C=C/C(C)=C/C=C/C(C)=C/C(=O)Nc2ccc(O)cc2)C(C)(C)CCC1`, the Potency in test [17] is 13.5 µM (active); in test [5], 15.1 µM (active); in test [18], 16.9 µM (active); in test [19], 16.9 µM (active); in [11], 11.2 µM (active); in test [15] it was 10.7 µM (active). The Potency in [14] and in test [16] was 11.2 µM (active) throughout.

Regarding `CC/C(=C(\c1ccccc1)c1ccc(OCCN(C)C)cc1)c1ccccc1`, the Potency entry in test [17] and in [14] was “inactive” in each case. The molecule was classed as inactive in test [6], in [8], in test [9] and in test [13]. The Potency in test [18] is 13.5 µM (active); in [15], 10.7 µM (active); in [16], 12.6 µM (active).

Turning to `COc1ccccc1N1CCN(CCCNc2cc(=O)n(C)c(=O)n2C)CC1`, the molecule was called inactive in test [1], in [2], in [3], in [4], in test [6] and in [7]. Also, the molecule was classed as inactive in test [8], in test [9], in test [10] and in test [13]. Besides, the Potency result in [17], in test [5], in test [20], in [18], in [19] and in test [11] was “inactive” in each case. Besides, the Potency entry in test [12], in [15], in [14] and in test [16] was “inactive” each time.

For `O=C1NC(=O)C(c2ccccc2)(c2ccccc2)N1`, the outcome in test [1], in [2], in test [3], in test [4], in test [7] and in test [8] was inactive. In addition, the result in test [9], in test [10] and in [13] was inactive. In addition, the Potency entry in test [17], in test [5], in [20], in [18], in test [19] and in test [11] was “inactive” each time. Also, the Potency entry in test [12], in test [15], in test [14] and in [16] was “inactive” each time.

Consider `CC(=O)O[C@]1(C(C)=O)CC[C@H]2[C@@H]3C=C(Cl)C4=CC(=O)[C@@H]5C[C@@H]5[C@]4(C)[C@H]3CC[C@@]21C`, for which the result in test [6], in test [8], in test [9] and in test [13] was inactive. Besides, the Potency result in [11], in test [12] and in test [14] was “inactive” each time. Also, the Potency in test [16] was 12.6 µM (active).

Take `Cc1cnc(C(=O)O)c[n+]1[O-]`: the molecule was classed as inactive in [1], in test [2], in test [3], in [4], in [6] and in [7]. Further, the call in test [8], in [9], in test [10] and in test [13] was inactive. For the same molecule, the Potency entry in [17], in test [5], in [20], in [18], in test [19] and in test [11] was “inactive” in each case. For the same molecule, the Potency result in test [12], in test [15], in test [14] and in [16] was “inactive” throughout.

On to `CCN(CC)C(=O)c1ccc(O)c(OC)c1`, for which the outcome in test [1], in test [2], in [3], in [4], in test [6] and in test [7] was inactive. The result in test [8], in test [9], in test [10] and in test [13] was inactive. In addition, the Potency result in [17], in test [5], in test [20], in test [18], in test [19] and in [11] was “inactive” each time. Besides, the Potency result in test [12], in test [15], in test [14] and in [16] was “inactive” each time.

On to `O=C(O)c1cc(-c2ccccc2)nc2ccccc12`, for which the outcome in [1], in test [2], in test [3], in [4], in test [6] and in test [7] was inactive. The call in [8], in test [9], in test [10] and in test [13] was inactive. Moreover, the Potency result in test [17], in test [5], in [20], in [18], in test [19] and in test [11] was “inactive” in each case. In addition, the Potency entry in test [12], in test [15], in test [14] and in [16] was “inactive” each time.

Consider `CCCCCN(C)CCC(O)(P(=O)(O)O)P(=O)(O)O`, for which the molecule was classed as inactive in test [1], in test [2], in test [3], in [4], in test [6] and in test [7]. The call in test [8], in [9], in test [10] and in [13] was inactive. The Potency result in test [17], in test [5], in test [20], in test [18], in test [19] and in test [11] was “inactive” throughout. In addition, the Potency entry in [12], in test [15], in test [14] and in test [16] was “inactive” in each case.

As to `O=C1NCC2(CCN(CCc3ccccc3)CC2)O1`, the result in test [1], in [2], in [3], in test [4], in test [6] and in [7] was inactive. For the same molecule, the molecule was called inactive in test [8], in test [9], in test [10] and in test [13]. In addition, the Potency result in [17], in test [5], in test [20], in test [18], in [19] and in [11] was “inactive” each time. Moreover, the Potency result in test [12], in [15], in test [14] and in test [16] was “inactive” each time.

For the molecule `CC(=O)CCCCn1c(=O)c2c(ncn2C)n(C)c1=O`, the molecule was called inactive in test [1], in test [2], in [3], in test [4], in [6] and in test [7]. The molecule was classed as inactive in [8], in test [9], in [10] and in test [13]. Further, the Potency entry in test [17], in test [5], in test [20], in [18], in test [19] and in test [11] was “inactive” each time. In addition, the Potency entry in test [12], in test [15], in test [14] and in [16] was “inactive” in each case.

As to `CCN(CC)CCOC(=O)c1ccc(N)cc1`, the outcome in test [1], in [2], in test [3], in test [4], in test [6] and in [7] was inactive. In addition, the outcome in test [8], in test [9], in test [10] and in [13] was inactive. Besides, the Potency result in [17], in test [5], in [20], in [18], in test [19] and in test [11] was “inactive” each time. The Potency entry in [12], in test [15], in [14] and in test [16] was “inactive” throughout.

Consider `O=C(NCCN1CCOCC1)c1ccc(Cl)cc1`, for which the result in test [1], in [2], in test [3], in test [4], in test [6] and in test [7] was inactive. Besides, the molecule was called inactive in test [8], in test [9], in [10] and in test [13]. Moreover, the Potency result in test [17], in test [5], in [20], in [18], in [19] and in [11] was “inactive” throughout. Further, the Potency result in test [12], in test [15], in test [14] and in test [16] was “inactive” throughout.

Take `Clc1ccc(Cn2c(CN3CCCC3)nc3ccccc32)cc1`: the result in [1], in [2], in [3], in [4], in [6] and in test [7] was inactive. For the same molecule, the call in [8], in [9] and in [13] was inactive. Further, the Potency result in test [5], in [20], in test [11], in test [12] and in test [14] was “inactive” throughout.

Take `NC(N)=Nc1nc(CSCC/C(N)=N/S(N)(=O)=O)cs1`: the call in test [1], in [2], in [3], in [4], in [6] and in [7] was inactive. The molecule was classed as inactive in test [8], in test [9], in test [10] and in test [13]. The Potency result in test [17], in test [5], in test [20], in test [18], in [19] and in [11] was “inactive” throughout. Further, the Potency result in test [12], in test [15], in test [14] and in [16] was “inactive” throughout.
